# Reference: PubChem BioAssay (EPA / NIEHS)
# Inconclusive results are not listed. Calls of active or inactive are those of the source. Rule for the calls, unless noted: active = hit-call score of the fitted dose curve at least 0.9, where 1 is the maximum; inactive = score below 0.9.
# Key:
# [1] = biological target: Bile acid receptor (Homo sapiens) (UniProt Q96RI1); assay: ATG_FXR_TRANS: Attagene TRANS-FACTORIAL HepG2 Assay for Farnesoid X Receptor (FXR) (AID 2282979; active = hit-call score of the fitted dose curve at least 0.9, where 1 is the maximum;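 note: hits raise reporter mRNA above DMSO so AC50 marks FXR activation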); settings: HepG2 Attagene TRANS FXR-GAL4 reporter transcription
# In short: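 Reporter transcripts from transfected HepG2 cells were measured 24 h after dosing, using RT-PCR with capillary electrophoresis of 6-FAM-labelled fragments. The read-out reflects activity of exogenous FXR-Gal4 chimera on GAL4-UAS units, with induction relative to DMSO.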
# [2] = biological target: Oxysterols receptor LXR-alpha (Homo sapiens) (UniProt Q13133); assay: ATG_LXRa_TRANS: Attagene TRANS-FACTORIAL HepG2 Assay for human Liver X Receptor alpha (LXRa) (AID 2282980; active = hit-call score of the fitted dose curve at least 0.9, where 1 is the maximum); settings: HepG2 Attagene TRANS reporter, LXRa transactivation
# In short: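 Chemical-induced reporter mRNA measured by RT-PCR with fluorescent labelling and capillary electrophoresis after 24 h dosing of transiently transfected HepG2 cells expressing exogenous NR-Gal4 chimeras; increases scored against DMSO baseline.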
# [3] = biological target: Oxysterols receptor LXR-beta (Homo sapiens) (UniProt P55055); assay: ATG_LXRb_TRANS: Attagene TRANS-FACTORIAL HepG2 Assay for human Liver X Receptor beta (LXRb) (AID 2282981; active = hit-call score of the fitted dose curve at least 0.9, where 1 is the maximum); settings: HepG2 Attagene TRANS GAL4-LXRb reporter, mRNA
# In short: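 Readout: fluorescent reporter mRNA fragments resolved by capillary electrophoresis after RT-PCR. System: transiently transfected human HepG2, exogenous LXRb-Gal4 chimera driving GAL4-UAS reporter, 24 h dosing. Activity fitted upward against DMSO baseline.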
# [4] = ATG_M_06_TRANS: Attagene TRANS-FACTORIAL HepG2 Assay for M06 Transcription Factor (Internal Marker) (AID 2282983; active = hit-call score of the fitted dose curve at least 0.9, where 1 is the maximum); settings: HepG2 Attagene TRANS M06 internal marker reporter
# In short: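 Background-control reporter readout: after 24 h chemical exposure of transiently transfected HepG2 (GAL4-UAS reporter units), mRNA quantified by RT-PCR with fluorescent labeling and capillary electrophoresis. Gain-of-signal fitting against DMSO baseline.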
# [5] = ATG_M_32_TRANS: Attagene TRANS-FACTORIAL HepG2 Assay for M32 Transcription Factor (Internal Marker) (AID 2282984; active = hit-call score of the fitted dose curve at least 0.9, where 1 is the maximum;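 note: transcript level of a background control reporter unit measured by RT-PCR and capillary electrophoresis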); settings: HepG2 Attagene TRANS M32 internal marker reporter
# In short: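 Read-out: fluorescent reporter cDNA fragments resolved by capillary electrophoresis after RT-PCR of total RNA. Transfected HepG2 cells were exposed to chemical for 24 h. Activity scored in the positive direction relative to DMSO.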
# [6] = biological target: Transcriptional activator Myb (Homo sapiens) (UniProt P10242); assay: ATG_Myb_CIS: Attagene CIS-FACTORIAL HepG2 Assay for human Myeloblastosis (Myb) Proto-Oncogene Transcription Factor (AID 2282986); settings: HepG2 Attagene CIS-FACTORIAL Myb reporter transcription; actives raise or lower the signal
# In short: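 After 24 h of compound dosing, total RNA from transfected HepG2 cells is reverse-transcribed and the reporter sequences amplified, labeled and separated by capillary electrophoresis. Values come from bidirectional fitting against DMSO.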
# [7] = biological target: Nuclear respiratory factor 1 (Homo sapiens) (UniProt Q16656); assay: ATG_NRF1_CIS: Attagene CIS-FACTORIAL HepG2 Assay for human Nuclear Respiratory Factor 1 (NRF1) Orphan Gene (AID 2282987); settings: HepG2 NRF1 cis-element reporter, Attagene multiplex; actives raise or lower the signal
# In short: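 Measured: fluorescent reporter-specific RT-PCR products from transfected HepG2 cells, separated by capillary electrophoresis. Exposure lasted 24 h. Analysis used bidirectional curve fitting with DMSO as negative control.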
# [8] = ATG_NFI_CIS: Attagene CIS-FACTORIAL HepG2 Assay for human Nuclear Factor I (NFI) (AID 2282989); settings: HepG2 cis-regulatory reporter, NFI response element transcription; actives raise or lower the signal
# In short: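 Multiplexed cis-reporter system in human HepG2 cells reports native TF activity as reporter mRNA induction 24 h post-dose. Fragments labelled with 6-FAM, HpaI-digested and resolved by capillary electrophoresis; activity fitted both directions versus DMSO.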
# [9] = biological target: Myc proto-oncogene protein (Homo sapiens) (UniProt P01106); assay: ATG_Myc_CIS: Attagene CIS-FACTORIAL HepG2 Assay for human Myelocytomatosis (Myc) Proto-Oncogene Transcription Factor (AID 2282990); settings: HepG2, Attagene cis-reporter transcription factor activity; actives raise or lower the signal
# In short: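 Fluorescence intensity of reporter-specific cDNA fragments, separated by capillary electrophoresis, gives the signal. Transfected HepG2 cells carrying cis-promoter reporter constructs are incubated with compound for 24 h; DMSO serves as baseline.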
# [10] = ATG_NF_kB_CIS: Attagene CIS-FACTORIAL HepG2 Assay for human Nuclear Factor Kappa B (NF-kB) (AID 2282991); settings: HepG2 Attagene cis-factorial NF-kB reporter mRNA; actives raise or lower the signal
# In short: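 Fluorescence of labelled RT-PCR products separated by capillary electrophoresis gives reporter mRNA levels from transfected HepG2 cells exposed 24 h; values are fitted in both directions relative to DMSO.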
# [11] = ATG_NRF2_ARE_CIS: Attagene CIS-FACTORIAL HepG2 Assay for human Nuclear Factor Erythroid 2 Related Factor 2 (NFR2) response to Antioxidant Response Elements (ARE) (AID 2282992); settings: HepG2 Attagene ARE/NRF2 reporter, transcription factor activity; actives raise or lower the signal
# In short: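 Endogenous transcription factor activity in human liver HepG2 cells is tracked via a cis-element-driven reporter within a multiplexed set. mRNA induction is read by RT-PCR and capillary electrophoresis after 24 h, with DMSO as baseline.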
# [12] = ATG_Oct_MLP_CIS: Attagene CIS-FACTORIAL HepG2 Assay for human Octamer-Binding Transcription Factor (Oct) (AID 2282993); settings: HepG2 Attagene cis-factorial Oct reporter, mRNA; actives raise or lower the signal
# In short: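 After 24 h compound exposure, transfected HepG2 cells were lysed for total RNA; reporter-specific cDNA was PCR-amplified, fluorescently labelled and sized by capillary electrophoresis. Bidirectional curve fitting used DMSO as baseline.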
# [13] = biological target: Hepatocyte nuclear factor 4-alpha (Homo sapiens) (UniProt P41235); assay: ATG_HNF4a_TRANS: Attagene TRANS-FACTORIAL HepG2 Assay for human Hepatocyte Nuclear Factor 4 alpha (HNF4a) (AID 2282982; active = hit-call score of the fitted dose curve at least 0.9, where 1 is the maximum); settings: HepG2 HNF4a transactivation reporter, mRNA readout
# In short: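 Transient MRTU transfection of HepG2, 24 h dosing. Readout: reporter mRNA via RT-PCR + capillary electrophoresis, fluorescence; activity fit upward relative to DMSO control.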
# [14] = biological target: Cellular tumor antigen p53 (Homo sapiens) (UniProt P04637); assay: ATG_p53_CIS: Attagene CIS-FACTORIAL HepG2 Assay for human p53 Transcription Factor (AID 2282994); settings: HepG2 p53 cis-element reporter, Attagene mRNA; actives raise or lower the signal
# In short: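 Steps: transfect HepG2 with multiplexed cis reporter constructs; dose chemicals 24 h; extract RNA, reverse-transcribe, PCR-amplify reporter sequences; FAM-label, HpaI-digest, resolve fragments by CE. Activity fitted both directions relative to DMSO.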
# [15] = BSK_3C_TissueFactor: BioMAP Diversity Plus: 3C Assay for Tissue Factor Biomarker Activity (AID 2282997); settings: BioMAP 3C HUVEC, tissue factor biomarker readout; actives raise or lower the signal
# In short: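 Tissue factor on primary human umbilical vein endothelium was read by ELISA 24 h after dosing, gain or loss relative to DMSO. Cytotoxicity ran alongside via SRB (0.1%, TCA-fixed, 560 nm).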
# [16] = BSK_3C_uPAR: BioMAP Diversity Plus: 3C Assay for Urokinase-type plasminogen activator receptor (uPAR) Biomarker Activity (AID 2282998); settings: BioMAP 3C HUVEC, uPAR biomarker ELISA; actives raise or lower the signal
# In short: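 Values derive from bidirectional curve fitting relative to DMSO, which served as baseline of activity. uPAR was measured by ELISA in human umbilical vein endothelial primary cultures 24 h after compound addition.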
# [17] = BSK_3C_VCAM1: BioMAP Diversity Plus: 3C Assay for Vascular cell adhesion molecule 1 (VCAM1) Biomarker Activity (AID 2282999); settings: BioMAP 3C HUVEC, VCAM1 ELISA, cytokine-stimulated; actives raise or lower the signal
# In short: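 HUVEC primary cells, 24 h compound exposure; VCAM-1 by ELISA; gain/loss of signal fitted bidirectionally vs DMSO baseline.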
# [18] = BSK_4H_Eotaxin3: BioMAP Diversity Plus: 4H Assay for Eotaxin 3 Biomarker Activity (AID 2283000); settings: primary human endothelial cells (HUVEC); actives raise or lower the signal;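 note: CCL26 protein level quantified by ELISA in parallel with SRB cytotoxicity check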
# In short: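 Human umbilical vein endothelial cells (BSK_4H system) dosed with test chemical; Eotaxin-3 (CCL26) measured by ELISA 24 h after dosing. Bidirectional curve fitting relative to DMSO negative control as baseline.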
# [19] = biological target: Nuclear receptor subfamily 4 group A member 2 (Homo sapiens) (UniProt P43354); assay: ATG_NURR1_TRANS: Attagene TRANS-FACTORIAL HepG2 Assay for human Nuclear Receptor Related Protein 1 (NURR1) (AID 2282985; active = hit-call score of the fitted dose curve at least 0.9, where 1 is the maximum); settings: HepG2 Attagene TRANS reporter, mRNA readout
# In short: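 Read-out: reporter mRNA induction by RT-PCR plus capillary electrophoresis with fluorescence detection, after 24 h dosing of transfected HepG2 cells. Exogenous NR-Gal4 chimera activity drives GAL4-UAS reporter; activity fitted upward versus DMSO.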
# Sequence of Cellular tumor antigen p53 (Homo sapiens) (P04637 whole entry, looked up, the tested form may be a part): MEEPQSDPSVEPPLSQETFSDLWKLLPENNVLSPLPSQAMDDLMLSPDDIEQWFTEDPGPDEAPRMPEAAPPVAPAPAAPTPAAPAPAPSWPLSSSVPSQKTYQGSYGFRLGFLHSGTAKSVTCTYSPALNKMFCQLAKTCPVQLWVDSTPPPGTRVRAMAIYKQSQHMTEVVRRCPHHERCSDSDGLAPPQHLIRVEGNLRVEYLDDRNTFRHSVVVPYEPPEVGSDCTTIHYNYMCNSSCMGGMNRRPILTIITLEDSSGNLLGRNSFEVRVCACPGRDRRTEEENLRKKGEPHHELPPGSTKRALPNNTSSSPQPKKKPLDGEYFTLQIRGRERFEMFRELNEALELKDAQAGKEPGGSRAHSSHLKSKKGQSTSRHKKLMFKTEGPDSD
# Sequence of Transcriptional activator Myb (Homo sapiens) (P10242 whole entry, looked up): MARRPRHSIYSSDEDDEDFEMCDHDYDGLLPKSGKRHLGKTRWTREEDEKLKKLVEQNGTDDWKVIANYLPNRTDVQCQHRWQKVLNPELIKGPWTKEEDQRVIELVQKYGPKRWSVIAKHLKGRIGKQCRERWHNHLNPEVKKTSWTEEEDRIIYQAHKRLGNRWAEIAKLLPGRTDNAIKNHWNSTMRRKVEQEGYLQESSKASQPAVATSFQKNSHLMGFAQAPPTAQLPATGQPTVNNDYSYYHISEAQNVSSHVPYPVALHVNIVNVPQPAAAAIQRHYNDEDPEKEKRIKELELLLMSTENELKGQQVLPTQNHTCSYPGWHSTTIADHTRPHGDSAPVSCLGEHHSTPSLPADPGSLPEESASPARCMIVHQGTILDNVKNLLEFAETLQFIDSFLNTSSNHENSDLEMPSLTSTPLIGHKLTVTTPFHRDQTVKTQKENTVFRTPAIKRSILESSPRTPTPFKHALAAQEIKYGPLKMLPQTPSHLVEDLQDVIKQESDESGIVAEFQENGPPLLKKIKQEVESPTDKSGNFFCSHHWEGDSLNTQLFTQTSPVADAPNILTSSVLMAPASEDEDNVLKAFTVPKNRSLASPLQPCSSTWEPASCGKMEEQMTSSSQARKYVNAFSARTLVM
# Sequence of Nuclear respiratory factor 1 (Homo sapiens) (Q16656 whole entry, looked up): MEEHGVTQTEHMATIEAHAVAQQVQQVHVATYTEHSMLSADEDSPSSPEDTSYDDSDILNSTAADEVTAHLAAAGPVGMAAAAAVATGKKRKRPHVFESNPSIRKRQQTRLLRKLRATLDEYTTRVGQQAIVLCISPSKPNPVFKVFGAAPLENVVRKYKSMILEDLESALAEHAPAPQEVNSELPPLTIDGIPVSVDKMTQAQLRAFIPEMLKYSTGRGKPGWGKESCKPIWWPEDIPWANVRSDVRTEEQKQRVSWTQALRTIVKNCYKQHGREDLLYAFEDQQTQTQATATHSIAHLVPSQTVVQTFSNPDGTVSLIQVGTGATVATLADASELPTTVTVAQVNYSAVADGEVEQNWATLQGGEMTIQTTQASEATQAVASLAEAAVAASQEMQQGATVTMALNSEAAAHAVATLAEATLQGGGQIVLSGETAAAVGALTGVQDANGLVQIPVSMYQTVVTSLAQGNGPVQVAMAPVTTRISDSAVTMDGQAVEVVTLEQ
# Sequence of Oxysterols receptor LXR-beta (Homo sapiens) (P55055 whole entry, looked up, the tested form may be a part): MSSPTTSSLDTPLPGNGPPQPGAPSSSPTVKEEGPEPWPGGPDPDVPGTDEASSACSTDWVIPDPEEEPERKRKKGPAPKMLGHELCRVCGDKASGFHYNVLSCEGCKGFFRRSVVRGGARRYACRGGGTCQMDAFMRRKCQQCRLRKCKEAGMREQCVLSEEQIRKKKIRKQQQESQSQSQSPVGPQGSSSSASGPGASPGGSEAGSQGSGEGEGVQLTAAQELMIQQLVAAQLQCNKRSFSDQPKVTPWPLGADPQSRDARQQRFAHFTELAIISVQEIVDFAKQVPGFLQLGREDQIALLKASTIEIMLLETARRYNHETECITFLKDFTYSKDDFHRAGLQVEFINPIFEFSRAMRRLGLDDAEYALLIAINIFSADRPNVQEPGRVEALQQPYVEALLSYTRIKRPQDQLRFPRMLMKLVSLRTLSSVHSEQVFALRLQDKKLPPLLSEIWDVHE
# Sequence of Nuclear receptor subfamily 4 group A member 2 (Homo sapiens) (P43354 whole entry, looked up, the tested form may be a part): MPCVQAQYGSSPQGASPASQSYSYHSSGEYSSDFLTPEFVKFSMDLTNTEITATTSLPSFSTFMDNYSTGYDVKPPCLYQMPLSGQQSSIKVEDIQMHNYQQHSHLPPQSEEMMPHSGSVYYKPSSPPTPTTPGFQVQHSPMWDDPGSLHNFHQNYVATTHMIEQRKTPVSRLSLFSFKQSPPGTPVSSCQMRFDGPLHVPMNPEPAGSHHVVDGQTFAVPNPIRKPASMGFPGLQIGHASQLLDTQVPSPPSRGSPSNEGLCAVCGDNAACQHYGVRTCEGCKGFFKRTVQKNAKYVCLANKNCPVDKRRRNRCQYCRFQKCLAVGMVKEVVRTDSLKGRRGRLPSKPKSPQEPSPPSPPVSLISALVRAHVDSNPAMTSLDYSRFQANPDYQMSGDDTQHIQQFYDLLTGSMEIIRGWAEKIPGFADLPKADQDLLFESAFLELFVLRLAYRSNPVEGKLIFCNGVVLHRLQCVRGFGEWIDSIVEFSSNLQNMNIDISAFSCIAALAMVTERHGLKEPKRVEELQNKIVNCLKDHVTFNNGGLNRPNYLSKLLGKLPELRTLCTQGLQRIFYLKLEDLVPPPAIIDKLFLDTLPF
# Sequence of Myc proto-oncogene protein (Homo sapiens) (P01106 whole entry, looked up, the tested form may be a part): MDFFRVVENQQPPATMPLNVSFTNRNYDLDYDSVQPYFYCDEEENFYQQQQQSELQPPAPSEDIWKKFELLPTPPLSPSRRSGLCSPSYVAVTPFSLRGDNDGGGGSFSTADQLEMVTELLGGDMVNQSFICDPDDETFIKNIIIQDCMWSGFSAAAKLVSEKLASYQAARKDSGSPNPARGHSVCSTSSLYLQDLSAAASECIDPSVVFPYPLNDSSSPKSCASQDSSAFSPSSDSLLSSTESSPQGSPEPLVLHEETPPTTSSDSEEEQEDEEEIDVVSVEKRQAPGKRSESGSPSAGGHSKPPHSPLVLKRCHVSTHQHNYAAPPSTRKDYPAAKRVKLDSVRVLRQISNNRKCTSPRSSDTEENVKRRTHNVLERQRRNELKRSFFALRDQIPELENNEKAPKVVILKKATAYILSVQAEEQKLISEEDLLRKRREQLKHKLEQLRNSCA
# Sequence of Oxysterols receptor LXR-alpha (Homo sapiens) (Q13133 whole entry, looked up, the tested form may be a part): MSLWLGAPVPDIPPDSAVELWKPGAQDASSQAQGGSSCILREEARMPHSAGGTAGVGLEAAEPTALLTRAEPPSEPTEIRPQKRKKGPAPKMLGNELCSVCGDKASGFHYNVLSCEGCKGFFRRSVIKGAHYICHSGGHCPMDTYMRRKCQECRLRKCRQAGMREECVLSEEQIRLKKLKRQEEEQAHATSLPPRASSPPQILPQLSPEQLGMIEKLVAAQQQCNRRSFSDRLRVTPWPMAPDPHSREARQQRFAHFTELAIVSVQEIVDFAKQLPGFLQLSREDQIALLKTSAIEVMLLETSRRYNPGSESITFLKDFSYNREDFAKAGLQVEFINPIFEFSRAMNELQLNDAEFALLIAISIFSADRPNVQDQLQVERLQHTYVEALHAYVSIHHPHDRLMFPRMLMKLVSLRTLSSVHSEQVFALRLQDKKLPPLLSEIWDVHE
# Sequence of Bile acid receptor (Homo sapiens) (Q96RI1 whole entry, looked up, the tested form may be a part): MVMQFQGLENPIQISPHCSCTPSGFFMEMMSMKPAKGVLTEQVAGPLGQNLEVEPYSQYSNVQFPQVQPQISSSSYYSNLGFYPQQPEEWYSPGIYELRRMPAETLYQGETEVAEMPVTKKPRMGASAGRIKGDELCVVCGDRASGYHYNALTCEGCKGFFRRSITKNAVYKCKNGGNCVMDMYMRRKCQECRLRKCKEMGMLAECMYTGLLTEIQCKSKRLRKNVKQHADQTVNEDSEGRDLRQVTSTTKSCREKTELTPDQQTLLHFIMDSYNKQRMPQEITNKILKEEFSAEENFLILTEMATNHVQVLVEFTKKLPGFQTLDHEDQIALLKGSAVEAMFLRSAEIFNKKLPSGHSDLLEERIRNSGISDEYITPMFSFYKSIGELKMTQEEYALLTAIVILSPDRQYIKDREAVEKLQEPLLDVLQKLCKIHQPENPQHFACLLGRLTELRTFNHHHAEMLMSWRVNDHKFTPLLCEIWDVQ
# Sequence of Hepatocyte nuclear factor 4-alpha (Homo sapiens) (P41235 whole entry, looked up): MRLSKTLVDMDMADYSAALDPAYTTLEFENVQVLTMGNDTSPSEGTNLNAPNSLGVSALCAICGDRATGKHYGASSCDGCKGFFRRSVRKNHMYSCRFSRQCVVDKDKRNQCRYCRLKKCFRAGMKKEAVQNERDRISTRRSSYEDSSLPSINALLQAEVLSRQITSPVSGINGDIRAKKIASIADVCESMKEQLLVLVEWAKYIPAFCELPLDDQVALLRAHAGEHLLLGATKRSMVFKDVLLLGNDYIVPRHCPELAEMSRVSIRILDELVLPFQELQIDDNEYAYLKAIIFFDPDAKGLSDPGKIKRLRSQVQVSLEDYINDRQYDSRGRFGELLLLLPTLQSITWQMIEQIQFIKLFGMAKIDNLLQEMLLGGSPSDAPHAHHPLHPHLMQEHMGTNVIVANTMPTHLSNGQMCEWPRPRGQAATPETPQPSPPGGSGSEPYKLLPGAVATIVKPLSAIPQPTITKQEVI
smiles,measurement,setting,value
Cc1c(N(C)C)c(=O)n(-c2ccccc2)n1C,outcome,[1],inactive
same,outcome,[2],inactive
same,outcome,[3],inactive
same,outcome,[4],inactive
same,outcome,[5],inactive
same,outcome,[6],inactive
same,outcome,[7],inactive
same,outcome,[8],inactive
same,outcome,[9],inactive
same,outcome,[10],inactive
same,outcome,[11],inactive
same,outcome,[12],inactive
O=c1[nH]nnc2ccccc12,outcome,[1],inactive
same,outcome,[13],inactive
same,outcome,[6],inactive
same,outcome,[7],inactive
same,outcome,[9],inactive
same,outcome,[10],inactive
same,outcome,[11],inactive
same,outcome,[12],inactive
same,outcome,[14],inactive
O=P(c1ccccc1)(c1ccccc1)c1ccccc1,outcome,[1],inactive
same,outcome,[4],inactive
same,outcome,[5],inactive
same,outcome,[6],inactive
same,outcome,[7],inactive
same,outcome,[8],inactive
same,outcome,[9],inactive
same,outcome,[10],inactive
same,outcome,[11],inactive
same,outcome,[12],inactive
same,outcome,[14],inactive
same,outcome,[15],inactive
same,outcome,[16],inactive
same,outcome,[17],inactive
same,outcome,[18],inactive
CC(=O)[C@H]1CC[C@H]2[C@@H]3CC=C4C[C@@H](O)CC[C@]4(C)[C@H]3CC[C@]12C,outcome,[1],inactive
same,outcome,[13],inactive
same,outcome,[4],inactive
same,outcome,[5],inactive
same,outcome,[19],inactive
same,outcome,[6],inactive
same,outcome,[7],inactive
same,outcome,[8],inactive
same,outcome,[9],inactive
same,AC50,[11],16.5 µM (active)
same,outcome,[12],inactive
same,outcome,[14],inactive
same,outcome,[15],inactive
same,outcome,[16],inactive
same,outcome,[17],inactive
same,outcome,[18],inactive
CCCC[n+]1ccccc1,outcome,[2],inactive
same,outcome,[3],inactive
same,outcome,[13],inactive
same,outcome,[5],inactive
same,outcome,[19],inactive
same,outcome,[6],inactive
same,outcome,[7],inactive
same,outcome,[9],inactive
same,outcome,[11],inactive
same,outcome,[12],inactive
C=C[C@@H](C)CCC=C(C)C,outcome,[2],inactive
same,outcome,[3],inactive
same,outcome,[4],inactive
same,outcome,[5],inactive
same,outcome,[19],inactive
same,outcome,[6],inactive
same,outcome,[7],inactive
same,outcome,[8],inactive
same,outcome,[9],inactive
same,outcome,[10],inactive
same,outcome,[11],inactive
same,outcome,[12],inactive
same,outcome,[14],inactive
COc1ccc(NC(=O)CC(C)=O)cc1,outcome,[2],inactive
same,outcome,[13],inactive
same,outcome,[4],inactive
same,outcome,[5],inactive
same,outcome,[19],inactive
same,outcome,[6],inactive
same,outcome,[7],inactive
same,outcome,[8],inactive
same,outcome,[9],inactive
same,outcome,[11],inactive
same,outcome,[12],inactive
same,outcome,[14],inactive
CC(CN1c2ccccc2Sc2ccccc21)N(C)C (stereo unspecified),outcome,[2],inactive
same,outcome,[3],inactive
same,outcome,[13],inactive
same,outcome,[19],inactive
same,outcome,[6],inactive
same,outcome,[7],inactive
same,outcome,[9],inactive
same,outcome,[10],inactive
same,outcome,[11],inactive
same,AC50,[12],38.8 µM (active)
same,AC50,[14],30.5 µM (active)
CCCCCCCCCCCCN,outcome,[2],inactive
same,outcome,[13],inactive
same,outcome,[4],inactive
same,outcome,[5],inactive
same,outcome,[19],inactive
same,outcome,[6],inactive
same,outcome,[7],inactive
same,outcome,[9],inactive
same,AC50,[10],15 µM (active)
same,AC50,[11],17.8 µM (active)
same,outcome,[12],inactive
same,outcome,[14],inactive
OCC(CO)(CO)COCC(CO)(CO)CO,outcome,[2],inactive
same,outcome,[13],inactive
same,outcome,[4],inactive
same,outcome,[6],inactive
same,outcome,[7],inactive
same,outcome,[8],inactive
same,outcome,[9],inactive
same,outcome,[10],inactive
same,outcome,[11],inactive
same,outcome,[12],inactive
same,outcome,[14],inactive
